Data reported in PubChem BioAssay AID1159580 (chemical genetic matrix, 2015).
Among all 5,500 compounds or so, about 2,000 (36%) were called active. About 18% were inconclusive and are not listed. Rule as the data show it: active = normalized growth mostly below about 0.91 (no sharp cut-off); inconclusive = no clear call, values can overlap the other calls; inactive = mostly above about 0.92. The list shows a part of the results.

Assay: chemical genetic growth profiling, strain panel (AID 1159580);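 also: tested at 20 µM; growth read once vehicle control cultures reached saturation at 30 °C; 1 = growth at the plate median or of vehicle wells; lower values mean less growth of the strain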
Conditions: growth OD

Measured: normalized growth

COc1cc(O)c(C(=O)c2ccccc2)c(OC)c1
inactive: S. cerevisiae deletion strains, locus YAL013W, strain DEP1, active compounds read low 0.982 | S. cerevisiae deletion strains, locus YBR021W, strain FUR4, active compounds read low 0.898 | S. cerevisiae deletion strains, locus YBR229C, strain ROT2, active compounds read low 0.985 | S. cerevisiae deletion strains, locus YCL029C, strain bik1, active compounds read low 0.996 | S. cerevisiae deletion strains, locus YDL035C, strain GPR1, active compounds read low 0.972 | S. cerevisiae deletion strains, locus YDL074C, strain BRE1, active compounds read low 0.922 | S. cerevisiae deletion strains, locus YDL101C, strain DUN1, active compounds read low 0.986 | S. cerevisiae deletion strains, locus YDL134C, strain PPH21, active compounds read low 0.984 | S. cerevisiae deletion strains, locus YDL185W, strain tfp1, active compounds read low 0.989 | S. cerevisiae deletion strains, locus YDL192W, strain arf1, active compounds read low 0.982 | S. cerevisiae deletion strains, locus YDR101C, strain arx1, active compounds read low 0.961 | S. cerevisiae deletion strains, locus YDR150W, strain NUM1, active compounds read low 0.994 | S. cerevisiae deletion strains, locus YDR162C, strain NBP2, active compounds read low 0.907 | S. cerevisiae deletion strains, locus YDR318W, strain mcm21, active compounds read low 0.956 | S. cerevisiae deletion strains, locus YDR388W, active compounds read low 0.978 | S. cerevisiae deletion strains, locus YDR502C, strain sam2, active compounds read low 0.937 | S. cerevisiae deletion strains, locus YEL061C, strain CIN8, active compounds read low 0.984 | S. cerevisiae deletion strains, locus YER110C, active compounds read low 0.994 | S. cerevisiae deletion strains, locus YER155C, strain BEM2, active compounds read low 0.989 | S. cerevisiae deletion strains, locus YER167W, strain BCK2, active compounds read low 0.954 | S. cerevisiae deletion strains, locus YGL078C, strain dbp3, active compounds read low 0.99 | S. cerevisiae deletion strains, locus YGL086W, strain mad1, active compounds read low 0.983 | S. cerevisiae deletion strains, locus YGL248W, strain PDE1, active compounds read low 0.983 | S. cerevisiae deletion strains, locus YGR078C, strain PAC10, active compounds read low 0.927 | S. cerevisiae deletion strains, locus YGR135W, strain pre9, active compounds read low 0.92 | S. cerevisiae deletion strains, locus YGR229C, strain SMI1, active compounds read low 0.885 | S. cerevisiae deletion strains, locus YGR252W, strain gcn5, active compounds read low 0.914 | S. cerevisiae deletion strains, locus YHR030C, strain SLT2, active compounds read low 0.945 | S. cerevisiae deletion strains, locus YHR079C, strain IRE1 (second series), active compounds read low 0.966 | S. cerevisiae deletion strains, locus YHR094C, strain hxt1, active compounds read low 0.986 | S. cerevisiae deletion strains, locus YHR129C, strain ARP1, active compounds read low 0.972 | S. cerevisiae deletion strains, locus YHR200W, strain rpn10, active compounds read low 0.985 | S. cerevisiae deletion strains, locus YIL066C, strain RNR3, active compounds read low 0.938 | S. cerevisiae deletion strains, locus YIL073C, strain SPO22, active compounds read low 1 | S. cerevisiae deletion strains, locus YIL125W, strain kgd1, active compounds read low 0.981 | S. cerevisiae deletion strains, locus YIR030C, strain dcg1, active compounds read low 0.979 | S. cerevisiae deletion strains, locus YJL095W, strain BCK1, active compounds read low 0.806 | S. cerevisiae deletion strains, locus YJL134W, strain LCB3, active compounds read low 0.986 | S. cerevisiae deletion strains, locus YJL168C, strain set2, active compounds read low 0.99 | S. cerevisiae deletion strains, locus YJL187C, strain SWE1 (second series), active compounds read low 0.964 | S. cerevisiae deletion strains, locus YJR043C, strain POL32, active compounds read low 0.981 | S. cerevisiae deletion strains, locus YJR075W, strain HOC1, active compounds read low 0.935 | S. cerevisiae deletion strains, locus YKL009W, strain mrt4, active compounds read low 0.99 | S. cerevisiae deletion strains, locus YKL068W, active compounds read low 0.986 | S. cerevisiae deletion strains, locus YKL085W, strain MDH1 (second series), active compounds read low 0.987 | S. cerevisiae deletion strains, locus YKL085W, strain MDH1, active compounds read low 0.987 | S. cerevisiae deletion strains, locus YKL190W, strain CNB1, active compounds read low 0.991 | S. cerevisiae deletion strains, locus YKR001C, strain vps1, active compounds read low 0.936 | S. cerevisiae deletion strains, locus YLR039C, strain RIC1, active compounds read low 0.827 | S. cerevisiae deletion strains, locus YLR058C, strain SHM2, active compounds read low 0.984 | S. cerevisiae deletion strains, locus YLR102C, strain apc9, active compounds read low 0.98 | S. cerevisiae deletion strains, locus YLR262C, strain YPT6, active compounds read low 0.817 | S. cerevisiae deletion strains, locus YLR268W, strain sec22, active compounds read low 0.904 | S. cerevisiae deletion strains, locus YLR330W, strain CHS5, active compounds read low 0.984 | S. cerevisiae deletion strains, locus YLR342W, strain FKS1 (second series), active compounds read low 0.88 | S. cerevisiae deletion strains, locus YLR371W, strain rom2, active compounds read low 0.991 | S. cerevisiae deletion strains, locus YML016C, strain PPZ1, active compounds read low 0.981 | S. cerevisiae deletion strains, locus YML032C, strain rad52, active compounds read low 0.994 | S. cerevisiae deletion strains, locus YML124C, strain tub3, active compounds read low 0.983 | S. cerevisiae deletion strains, locus YMR078C, strain ctf18, active compounds read low 0.98 | S. cerevisiae deletion strains, locus YMR223W, strain ubp8, active compounds read low 0.966 | S. cerevisiae deletion strains, locus YMR263W, strain SAP30, active compounds read low 0.962 | S. cerevisiae deletion strains, locus YMR307W, strain GAS1, active compounds read low 0.647 | S. cerevisiae deletion strains, locus YNL067W, strain RPL9B, active compounds read low 0.953 | S. cerevisiae deletion strains, locus YNL128W, strain TEP1, active compounds read low 0.991 | S. cerevisiae deletion strains, locus YNL153C, strain GIM3, active compounds read low 0.961 | S. cerevisiae deletion strains, locus YNL233W, strain BNI4, active compounds read low 0.904 | S. cerevisiae deletion strains, locus YNL250W, strain rad50, active compounds read low 1 | S. cerevisiae deletion strains, locus YNL271C, strain bni1, active compounds read low 0.982 | S. cerevisiae deletion strains, locus YNL298W, strain CLA4, active compounds read low 0.987 | S. cerevisiae deletion strains, locus YNL322C, strain KRE1, active compounds read low 0.99 | S. cerevisiae deletion strains, locus YNR052C, strain pop2, active compounds read low 1.01 | S. cerevisiae deletion strains, locus YOL006C, strain TOP1, active compounds read low 0.824 | S. cerevisiae deletion strains, locus YOL012C, strain htz1 0.9 | S. cerevisiae deletion strains, locus YOL147C, strain pex11, active compounds read low 0.965 | S. cerevisiae deletion strains, locus YOR061W, strain CKA2, active compounds read low 0.989 | S. cerevisiae deletion strains, locus YOR069W, strain VPS5, active compounds read low 0.987 | S. cerevisiae deletion strains, locus YOR136W, strain idh2, active compounds read low 1.01 | S. cerevisiae deletion strains, locus YOR144C, strain elg1, active compounds read low 0.983 | S. cerevisiae deletion strains, locus YOR184W, strain ser1, active compounds read low 0.931 | S. cerevisiae deletion strains, locus YOR316C, strain cot1, active compounds read low 0.981 | S. cerevisiae deletion strains, locus YPL055C, strain LGE1, active compounds read low 0.927 | S. cerevisiae deletion strains, locus YPL241C, strain CIN2, active compounds read low 0.986 | S. cerevisiae deletion strains, locus YPR119W, strain clb2, active compounds read low 0.98 | S. cerevisiae deletion strains, locus YPR141C, strain kar3, active compounds read low 0.99 | S. cerevisiae deletion strains, locus YPR163C, strain tif3, active compounds read low 0.928 | S. cerevisiae deletion strains, locus YPR167C, strain met16, active compounds read low 0.978 | S. cerevisiae deletion strains, strain wtn01, active compounds read low 0.929 | S. cerevisiae strains, strain wild type, active compounds read low 0.983
active: S. cerevisiae deletion strains, locus YLR418C, strain cdc73, active compounds read low 0.813 | S. cerevisiae deletion strains, locus YNL307C, strain MCK1, active compounds read low 0.73
